Only some compounds are listed: those with a hit (about 1.6% of all), similar ones and a draw of the others.
OPRM1-OPRD1 ag: agonists of human mu-delta opioid receptor heterodimerization; P35372+P41143; 0.3% of 340,000 active; cells, OPRM1-OPRD1 heterodimerization, luminescence; activation, % at 9.3 µM; AID 504326
OPRM1-OPRD1 inv: inverse agonist of human OPRM1-OPRD1 heterodimerization. P35372+P41143. inhibition, % at 9.3 µM. cell-based MOR-DOR heterodimer luminescence, inverse agonism. AID 504357. 0.21% of 340,000 active; in the data active = inhibition above about 22%, passing the limit was not always enough
m5-HT2A agonist: mouse HTR2A agonism via beta-arrestin recruitment; P35363; CHO-K1 mHTR2A beta-arrestin complementation, luminescence; percent of 30 µM serotonin response; activation, % at 7.6 µM; 0.66% of 360,000 active;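 active = activation above a run cutoff, the mean activation of all tested compounds plus 3 SD, cut at about 14% in these data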
HTR5A inv ag: inverse agonist of human HTR5A in OPRM1-OPRD1 counter-screen; AID 504634; HTR5A cell line, luminescence, inverse agonism; 0.083% of 340,000 active; inhibition, % at 9.3 µM; P47898; in the data active = inhibition mostly above about 23%, no sharp cut-off; inactive = mostly below about 18%
Target sequence (P47898 whole entry, looked up): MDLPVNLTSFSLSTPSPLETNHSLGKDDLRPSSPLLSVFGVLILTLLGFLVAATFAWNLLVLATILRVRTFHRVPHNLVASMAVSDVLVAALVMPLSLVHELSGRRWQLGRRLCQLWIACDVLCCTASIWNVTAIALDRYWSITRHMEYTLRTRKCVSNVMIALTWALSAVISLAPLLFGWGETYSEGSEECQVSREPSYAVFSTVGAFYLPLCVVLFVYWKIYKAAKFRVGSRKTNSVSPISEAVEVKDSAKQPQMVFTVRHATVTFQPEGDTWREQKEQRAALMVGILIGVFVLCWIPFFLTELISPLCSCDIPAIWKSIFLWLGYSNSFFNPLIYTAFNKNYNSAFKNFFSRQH
HTR5A ag: HTR5A agonism, opioid heterodimer counter-screen; P47898; HTR5A agonist assay, luminescence, cell-based; activation, % at 9.3 µM; 0.61% of 340,000 active; AID 504692; in the data active = activation mostly above about 9.5%, no sharp cut-off; inactive = mostly below about 7.6%
MOR-DOR ag conf: confirmation of human OPRM1-OPRD1 heterodimerization agonists; shares compounds with OPRM1-OPRD1 ag; cells, MOR-DOR heterodimerization, luminescence complementation; activation, % at 9.3 µM; 45% of 830 active; AID 504904
HTR5A ag ctr2: HTR5A agonism, opioid heterodimer counter-screen; 8% of 830 active; HTR5A agonist counterscreen, cell luminescence; shares compounds with OPRM1-OPRD1 ag; activation, % at 9.3 µM; in the data active = activation above about 17%
Hits are given with their value; n = inactive; x = not tested or not shown. Rule as the data show it, unless noted: active = activation above about 18%; inactive = the rest.

SMILES | OPRM1-OPRD1 ag | OPRM1-OPRD1 inv | m5-HT2A agonist | HTR5A inv ag | HTR5A ag | MOR-DOR ag conf | HTR5A ag ctr2
Cc1ccccc1NP1(=O)OCCCN1Cc1ccccc1Cl (stereo not drawn) | 30 | n | n | n | n | n | n
Cc1ccccc1Cn1c(O)c(N=NC(=S)Nc2ccccc2F)c2ccccc21 | 18 | n | n | n | n | 76 | n
Cc1nc2c(c(=O)c3ccccc3n2C)c(=O)n1C1CCCCCC1 | n | n | n | n | n | x | x
Nc1c(NCCN2CCCCC2)c2ccccc2oc1=O | 53 | n | n | n | n | n | n
CCCc1nc2c(=O)n(C)c(=O)nc-2n(C)n1 | 28 | n | n | n | 9.4 | 337 | n
CCOC(=O)C1(CC2CC2)CCN(Cc2cnc(N(C)C)s2)CC1 | 35 | n | n | n | n | n | n
CC1CC/C(=N/Nc2ccccc2)C(=O)N1 (stereo not drawn) | n | n | n | n | n | x | x
CCOC(=O)C1(CCOc2ccccc2)CCN(Cc2cccc(-n3cccn3)c2)CC1 | 33 | n | n | n | n | n | n
c1ccc2c(c1)[nH]c1c(N3CCCC3)ncnc12 | n | n | n | n | n | x | x
CCOc1ccc2c(C)nc(NC3=NC(C)(C)C=C(C)N3)nc2c1 | 170 | n | n | n | n | n | n
Cc1ccc2oc(C(=O)N(Cc3ccccc3)C3CCS(=O)(=O)C3)c(C)c2c1 (stereo not drawn) | 20 | n | n | n | n | n | n
COc1ccc(C2NN=C(c3c[nH]c4ccccc34)C2O)cc1 (stereo not drawn) | n | n | n | n | n | x | x
Cc1ccc2c(C)c(C(=O)N(Cc3ccccc3)C3CCS(=O)(=O)C3)oc2c1 (stereo not drawn) | 35 | n | n | n | n | n | n
Cc1onc(C(=O)N2CCN(c3ccccc3)CC2)c1[N+](=O)[O-] | n | n | n | n | n | x | x
CCN1CCN(C(CNS(=O)(=O)c2ccc(Cl)cc2)c2cccnc2)CC1 (stereo not drawn) | n | n | n | n | n | x | x
O=C(C[n+]1cc(-c2ccc(F)cc2)n2c1CCC2)Nc1nc(-c2ccc(F)cc2)cs1 | n | n | n | n | n | x | x
C[C@@H]1CN([C@H](C)CO)C(=O)CCCn2nncc2CO[C@H]1CN(C)S(=O)(=O)c1ccc(-n2cccn2)cc1 | x | x | n | x | x | x | x
COc1ccc(C2C(C#N)=C(N)N(c3sc4c(c3C#N)CCCC4)C3=C2C(=O)CC(C)(C)C3)cc1 (stereo not drawn) | 88 | n | n | n | n | 211 | n
Oc1cccc(NC(=S)Nc2ccc(SC(F)F)cc2)c1 | 32 | n | n | n | n | n | n
Clc1cccc(Cl)c1CSc1nnc(-c2ccncc2)s1 | 21 | n | n | n | n | n | n
COc1ccc(CN(C(=O)c2ccco2)C2CCS(=O)(=O)C2)cc1 (stereo not drawn) | n | n | n | n | n | x | x
CCOC(=O)C1(CCOc2ccccc2)CCN(Cc2cccc3c2OCO3)CC1 | 18 | n | n | n | n | n | n
COc1ccc(/C=C(/C#N)C(=O)NC2CCCCC2)cc1Br | n | n | n | n | n | x | x
CCN1CCN(S(=O)(=O)c2ccc(Cl)c(C(=O)N(CCc3ccccc3)Cc3ccccc3)c2)CC1 | 20 | n | n | n | n | 360 | n
CC(c1ccccc1)N1CCC(CNC(=S)Nc2cccc(Cl)c2)C1 (stereo not drawn) | 19 | n | n | n | n | n | 28
SMILES | OPRM1-OPRD1 ag | OPRM1-OPRD1 inv | m5-HT2A agonist | HTR5A inv ag | HTR5A ag | MOR-DOR ag conf | HTR5A ag ctr2
Cc1cc2oc(C(=O)N(Cc3ccccc3)C3CCS(=O)(=O)C3)c(C)c2cc1C (stereo not drawn) | 40 | n | n | n | n | 21 | n
CCOc1ccc(NC(=S)NC(=O)c2c(Cl)cnn2CC)c([N+](=O)[O-])c1 | n | n | n | n | n | x | x
CCOC(=O)C1(CCOc2ccccc2)CCN(Cc2cnc(C)s2)CC1 | 72 | n | n | n | n | 80 | n
COc1ccc(Cl)cc1-n1c(C)ccc1C | n | n | n | n | n | x | x
COc1ccc(C2C(C#N)=C(N)N(c3sc4c(c3C#N)CCCC4)C3=C2C(=O)CC(C)(C)C3)cc1OC (stereo not drawn) | 23 | n | n | n | n | 31 | 25
COc1ccc(NC(=O)c2cccc(S(=O)(=O)N3CCc4ccccc43)c2)cn1 | n | n | n | n | n | x | x
COc1ccc(S(=O)(=O)Nc2ccccc2C(=O)N2CCCC2)cc1OC | n | n | n | n | n | x | x
CC[C@@H](C)[C@H](CNC)NC[C@@H](Cc1cccc2ccccc12)NCCc1cccc(C(F)(F)F)c1 | 24 | n | n | n | n | n | n
CCOC(=O)[C@H]1[C@H]2COc3ccc(Br)cc3[C@@H]2N2C(=O)c3cc(Br)ccc3NC(=O)[C@@]12C | n | n | n | n | n | x | x
Cc1cccc(NC(=S)NCC(c2ccccc2)N(C)C)c1 (stereo not drawn) | 348 | n | n | n | n | n | n
Cc1ccc(-c2csc(/C(C#N)=C(\O)CCl)n2)cc1 | 20 | n | n | n | n | n | n
CCCN1C(=O)CC(Sc2ncccc2C(=O)O)C1=O (stereo not drawn) | n | n | n | n | n | x | x
CCOC(=O)C1(CC2CCCCO2)CCN(Cc2cc3ccccc3[nH]2)CC1 (stereo not drawn) | 307 | n | n | n | n | n | n
C=CCn1c(Cc2cccs2)nnc1SCC(=O)Nc1ccc(OC)c(OC)c1 | n | n | n | n | n | x | x
CN(C)C(CNC(=O)CCNS(=O)(=O)c1ccccc1C(F)(F)F)c1ccccc1 (stereo not drawn) | 25 | n | n | n | n | 29 | n
O=C(Nc1cccnc1)c1sc(Nc2ccccc2F)nc1-c1ccccc1 | 21 | n | n | n | n | n | n
COc1cc(/C=C(/NC(C)=O)C(=O)O)cc(Cl)c1OCc1ccc(Br)cc1 | n | n | n | n | n | x | x
CCOC(=O)C1(CC2CC2)CCN(Cc2cn(C)c3ccccc23)CC1 | 18 | n | n | n | n | n | n
CCCC(=O)Nn1cnc2c(c1=O)C1(CCCC1)Cc1ccccc1-2 | n | n | n | n | n | x | x
Cc1ccc(CNC(=O)COC(=O)c2nc(-c3ccccc3)oc2C)cc1 | n | n | n | n | n | x | x
CCOc1ccc(C(=O)C(CCC(CN(C)C)C(=O)c2ccc(OCC)cc2)CN(C)C)cc1 (stereo not drawn) | 29 | n | n | n | 14 | n | n
Oc1cccc(C(=S)N2CCN(Cc3ccccc3)CC2)c1 | 32 | n | n | n | n | n | n
O=C1C=C(NNC(=O)c2ccncc2)CC(c2ccccc2)C1 (stereo not drawn) | n | n | n | n | n | x | x

Compound activity: PubChem, The Scripps Research Institute Molecular Screening Center
